Experiments:
[1] = target: Tyrosine-protein kinase receptor UFO (Homo sapiens) (UniProt P30530); details: at 1 µM
[2] = target: Tyrosine-protein kinase Blk (Homo sapiens) (UniProt P51451); details: at 0.1 µM
[3] = target: Tyrosine-protein kinase Blk (Homo sapiens) (UniProt P51451); details: at 1 µM
[4] = target: T1, Cytoplasmic tyrosine-protein kinase BMX (Homo sapiens) (UniProt P51813); details: at 1 µM
T1 sequence (whole entry): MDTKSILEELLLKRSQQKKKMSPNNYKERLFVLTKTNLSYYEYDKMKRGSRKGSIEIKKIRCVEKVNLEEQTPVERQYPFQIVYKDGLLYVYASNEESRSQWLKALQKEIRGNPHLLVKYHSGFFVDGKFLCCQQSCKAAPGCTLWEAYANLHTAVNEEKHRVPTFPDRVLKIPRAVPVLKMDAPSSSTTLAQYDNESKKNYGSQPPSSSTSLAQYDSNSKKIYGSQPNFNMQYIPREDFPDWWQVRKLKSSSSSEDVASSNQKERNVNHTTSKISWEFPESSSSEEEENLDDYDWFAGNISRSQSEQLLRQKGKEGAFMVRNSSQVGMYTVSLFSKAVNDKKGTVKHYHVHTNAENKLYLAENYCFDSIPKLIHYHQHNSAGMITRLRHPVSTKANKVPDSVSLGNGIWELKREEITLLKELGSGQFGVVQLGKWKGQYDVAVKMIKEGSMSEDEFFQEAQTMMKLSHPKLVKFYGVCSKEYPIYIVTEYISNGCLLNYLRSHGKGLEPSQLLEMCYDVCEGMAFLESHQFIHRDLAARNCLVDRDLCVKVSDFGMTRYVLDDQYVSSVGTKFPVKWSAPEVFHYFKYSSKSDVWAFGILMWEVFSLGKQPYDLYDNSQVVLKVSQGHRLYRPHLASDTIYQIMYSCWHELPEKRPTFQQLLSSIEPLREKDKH

[5] = target: Protein-tyrosine kinase 6 (Homo sapiens) (UniProt Q13882); details: at 0.1 µM
[6] = target: Protein-tyrosine kinase 6 (Homo sapiens) (UniProt Q13882); details: at 1 µM
[7] = target: Tyrosine-protein kinase BTK (Homo sapiens) (UniProt Q06187); details: at 0.1 µM
[8] = target: Tyrosine-protein kinase BTK (Homo sapiens) (UniProt Q06187); details: at 1 µM
[9] = target: Tyrosine-protein kinase CSK (Homo sapiens) (UniProt P41240); details: at 0.1 µM
[10] = target: Tyrosine-protein kinase CSK (Homo sapiens) (UniProt P41240); details: at 1 µM
[11] = target: T2, Discoidin domain-containing receptor 2 (Homo sapiens) (UniProt Q16832); details: at 0.1 µM
T2 sequence (whole entry): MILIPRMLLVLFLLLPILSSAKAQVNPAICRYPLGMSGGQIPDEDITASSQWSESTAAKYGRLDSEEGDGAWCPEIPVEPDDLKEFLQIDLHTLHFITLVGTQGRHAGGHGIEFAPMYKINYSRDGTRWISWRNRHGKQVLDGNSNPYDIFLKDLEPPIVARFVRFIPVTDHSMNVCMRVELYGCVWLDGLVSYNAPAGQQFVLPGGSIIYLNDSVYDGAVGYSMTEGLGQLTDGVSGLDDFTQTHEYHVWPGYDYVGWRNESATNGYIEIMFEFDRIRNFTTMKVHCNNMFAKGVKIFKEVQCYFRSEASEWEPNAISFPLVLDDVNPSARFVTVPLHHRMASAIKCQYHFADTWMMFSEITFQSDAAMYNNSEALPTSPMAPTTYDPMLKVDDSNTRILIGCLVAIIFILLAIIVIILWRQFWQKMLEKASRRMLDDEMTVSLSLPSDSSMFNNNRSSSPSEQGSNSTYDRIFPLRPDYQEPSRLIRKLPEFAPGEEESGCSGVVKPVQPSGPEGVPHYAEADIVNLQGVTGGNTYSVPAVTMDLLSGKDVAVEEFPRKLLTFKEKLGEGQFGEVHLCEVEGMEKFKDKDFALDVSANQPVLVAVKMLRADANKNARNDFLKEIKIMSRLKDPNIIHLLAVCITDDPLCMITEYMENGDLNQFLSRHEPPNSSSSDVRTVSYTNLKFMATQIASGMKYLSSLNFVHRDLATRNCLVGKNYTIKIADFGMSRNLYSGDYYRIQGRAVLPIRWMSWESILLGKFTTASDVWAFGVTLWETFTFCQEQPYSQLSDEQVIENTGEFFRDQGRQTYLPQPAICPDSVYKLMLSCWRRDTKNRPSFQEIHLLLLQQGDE

[12] = target: T2, Discoidin domain-containing receptor 2 (Homo sapiens); details: at 1 µM
[13] = target: Epidermal growth factor receptor (Homo sapiens) (UniProt P00533); details: at 0.1 µM
[14] = target: Epidermal growth factor receptor (Homo sapiens) (UniProt P00533); details: at 1 µM
[15] = system: Epidermal growth factor receptor (Homo sapiens), P00533 [L858R]; details: at 0.1 µM
[16] = system: Epidermal growth factor receptor (Homo sapiens), P00533 [L858R]; details: at 1 µM
[17] = system: Epidermal growth factor receptor (Homo sapiens), P00533 [L861Q]; details: at 0.1 µM
[18] = system: Epidermal growth factor receptor (Homo sapiens), P00533 [L861Q]; details: at 1 µM
[19] = system: Epidermal growth factor receptor (Homo sapiens), P00533 [T790M]; details: at 0.1 µM
[20] = target: T1, Cytoplasmic tyrosine-protein kinase BMX (Homo sapiens); details: at 0.1 µM

Chain of Tyrosine-protein kinase CSK (Homo sapiens) (P41240 2-450 limits assumed): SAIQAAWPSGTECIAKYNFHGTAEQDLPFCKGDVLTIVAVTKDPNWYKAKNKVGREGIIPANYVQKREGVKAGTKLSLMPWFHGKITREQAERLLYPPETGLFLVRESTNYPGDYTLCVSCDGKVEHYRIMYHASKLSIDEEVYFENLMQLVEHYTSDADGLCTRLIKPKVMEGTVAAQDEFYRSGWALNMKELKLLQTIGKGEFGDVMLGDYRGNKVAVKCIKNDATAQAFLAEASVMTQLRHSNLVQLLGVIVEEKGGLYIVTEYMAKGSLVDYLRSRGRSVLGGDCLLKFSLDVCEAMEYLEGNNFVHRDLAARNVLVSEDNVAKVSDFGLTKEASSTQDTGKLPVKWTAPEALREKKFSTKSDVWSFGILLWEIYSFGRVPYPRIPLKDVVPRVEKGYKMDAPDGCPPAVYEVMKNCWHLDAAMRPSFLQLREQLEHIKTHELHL
Chain of Epidermal growth factor receptor (Homo sapiens), P00533 [L861Q] (P00533 whole entry L861Q): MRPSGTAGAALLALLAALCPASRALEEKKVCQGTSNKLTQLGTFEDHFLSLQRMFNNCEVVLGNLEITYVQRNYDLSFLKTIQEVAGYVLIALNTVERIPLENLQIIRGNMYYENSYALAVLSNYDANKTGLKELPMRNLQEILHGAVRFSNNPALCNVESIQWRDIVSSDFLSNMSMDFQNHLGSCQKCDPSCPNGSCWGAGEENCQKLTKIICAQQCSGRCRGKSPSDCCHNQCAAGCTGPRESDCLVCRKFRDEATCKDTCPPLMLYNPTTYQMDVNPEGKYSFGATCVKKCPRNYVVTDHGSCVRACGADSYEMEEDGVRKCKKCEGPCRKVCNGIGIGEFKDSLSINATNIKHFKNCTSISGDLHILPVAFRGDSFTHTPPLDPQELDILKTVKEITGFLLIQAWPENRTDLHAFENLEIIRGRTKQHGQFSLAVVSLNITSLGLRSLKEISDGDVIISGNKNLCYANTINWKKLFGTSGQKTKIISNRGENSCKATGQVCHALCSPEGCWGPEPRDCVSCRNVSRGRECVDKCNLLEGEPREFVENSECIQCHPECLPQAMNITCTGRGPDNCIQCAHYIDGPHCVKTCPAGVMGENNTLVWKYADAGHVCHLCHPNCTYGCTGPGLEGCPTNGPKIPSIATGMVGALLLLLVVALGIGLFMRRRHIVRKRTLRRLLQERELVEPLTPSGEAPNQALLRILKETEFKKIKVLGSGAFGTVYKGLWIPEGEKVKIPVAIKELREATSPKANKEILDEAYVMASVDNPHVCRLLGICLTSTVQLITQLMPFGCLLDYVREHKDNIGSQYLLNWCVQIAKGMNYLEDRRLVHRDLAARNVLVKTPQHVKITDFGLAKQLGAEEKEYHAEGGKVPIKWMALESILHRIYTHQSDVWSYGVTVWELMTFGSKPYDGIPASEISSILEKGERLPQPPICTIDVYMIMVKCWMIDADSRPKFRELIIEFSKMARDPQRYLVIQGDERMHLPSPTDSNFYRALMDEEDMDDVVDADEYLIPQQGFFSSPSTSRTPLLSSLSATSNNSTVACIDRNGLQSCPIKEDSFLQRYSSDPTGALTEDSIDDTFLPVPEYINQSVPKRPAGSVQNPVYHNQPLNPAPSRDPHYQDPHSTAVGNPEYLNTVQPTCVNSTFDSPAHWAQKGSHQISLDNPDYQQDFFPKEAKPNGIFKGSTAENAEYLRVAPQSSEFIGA
Chain of Tyrosine-protein kinase receptor UFO (Homo sapiens) (P30530 whole entry): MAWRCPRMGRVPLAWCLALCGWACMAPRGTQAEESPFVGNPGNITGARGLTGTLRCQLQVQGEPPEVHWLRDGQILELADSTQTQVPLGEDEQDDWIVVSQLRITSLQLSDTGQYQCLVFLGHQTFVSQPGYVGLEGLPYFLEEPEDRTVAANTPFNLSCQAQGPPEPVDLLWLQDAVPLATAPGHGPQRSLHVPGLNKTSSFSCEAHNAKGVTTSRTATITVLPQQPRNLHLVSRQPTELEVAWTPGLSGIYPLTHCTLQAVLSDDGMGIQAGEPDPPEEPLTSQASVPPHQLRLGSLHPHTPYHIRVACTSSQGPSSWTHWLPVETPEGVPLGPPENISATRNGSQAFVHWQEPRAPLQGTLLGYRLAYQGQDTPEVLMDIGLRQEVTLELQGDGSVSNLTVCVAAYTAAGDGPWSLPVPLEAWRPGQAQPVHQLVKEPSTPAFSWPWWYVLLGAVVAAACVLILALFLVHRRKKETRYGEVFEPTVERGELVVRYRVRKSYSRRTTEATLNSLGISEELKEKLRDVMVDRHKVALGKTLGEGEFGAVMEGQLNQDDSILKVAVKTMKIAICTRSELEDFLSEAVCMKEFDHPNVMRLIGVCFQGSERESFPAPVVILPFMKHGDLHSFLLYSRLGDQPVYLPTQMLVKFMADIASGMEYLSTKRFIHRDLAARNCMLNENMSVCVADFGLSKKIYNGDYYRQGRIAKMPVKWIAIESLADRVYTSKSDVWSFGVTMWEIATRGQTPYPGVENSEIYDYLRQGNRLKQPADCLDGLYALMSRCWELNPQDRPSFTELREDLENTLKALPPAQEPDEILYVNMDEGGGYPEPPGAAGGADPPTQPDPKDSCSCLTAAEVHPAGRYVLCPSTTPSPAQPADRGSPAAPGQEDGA
Chain of Epidermal growth factor receptor (Homo sapiens), P00533 [L858R] (P00533 whole entry L858R): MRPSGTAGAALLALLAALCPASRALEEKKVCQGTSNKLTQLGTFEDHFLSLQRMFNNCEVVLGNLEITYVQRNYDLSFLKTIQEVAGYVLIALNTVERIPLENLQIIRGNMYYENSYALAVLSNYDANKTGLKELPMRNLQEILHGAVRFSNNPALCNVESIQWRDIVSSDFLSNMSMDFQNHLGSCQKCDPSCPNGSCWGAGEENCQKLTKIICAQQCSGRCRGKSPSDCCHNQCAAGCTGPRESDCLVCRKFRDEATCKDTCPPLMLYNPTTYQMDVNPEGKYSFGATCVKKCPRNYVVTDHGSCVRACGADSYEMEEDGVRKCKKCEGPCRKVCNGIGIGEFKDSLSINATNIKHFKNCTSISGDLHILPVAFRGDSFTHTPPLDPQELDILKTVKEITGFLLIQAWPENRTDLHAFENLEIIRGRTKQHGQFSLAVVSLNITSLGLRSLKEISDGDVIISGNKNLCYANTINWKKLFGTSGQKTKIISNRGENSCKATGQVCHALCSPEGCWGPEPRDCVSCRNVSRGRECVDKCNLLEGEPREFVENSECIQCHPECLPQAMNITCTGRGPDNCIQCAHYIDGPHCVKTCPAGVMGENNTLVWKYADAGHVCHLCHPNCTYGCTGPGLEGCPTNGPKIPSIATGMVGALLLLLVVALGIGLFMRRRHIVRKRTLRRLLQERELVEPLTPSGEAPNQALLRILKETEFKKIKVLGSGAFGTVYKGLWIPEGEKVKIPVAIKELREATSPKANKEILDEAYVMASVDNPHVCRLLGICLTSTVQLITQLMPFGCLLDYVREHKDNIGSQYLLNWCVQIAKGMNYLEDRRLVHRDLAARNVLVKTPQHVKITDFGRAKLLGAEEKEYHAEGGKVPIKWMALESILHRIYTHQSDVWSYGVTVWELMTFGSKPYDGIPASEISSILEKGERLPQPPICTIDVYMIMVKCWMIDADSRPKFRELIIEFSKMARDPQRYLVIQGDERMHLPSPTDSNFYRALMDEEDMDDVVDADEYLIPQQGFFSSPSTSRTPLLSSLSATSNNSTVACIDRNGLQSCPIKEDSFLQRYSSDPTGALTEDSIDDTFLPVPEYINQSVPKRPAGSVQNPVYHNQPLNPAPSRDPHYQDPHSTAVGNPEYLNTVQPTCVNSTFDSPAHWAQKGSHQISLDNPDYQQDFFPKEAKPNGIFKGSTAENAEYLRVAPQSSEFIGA
Chain of Epidermal growth factor receptor (Homo sapiens) (P00533 whole entry): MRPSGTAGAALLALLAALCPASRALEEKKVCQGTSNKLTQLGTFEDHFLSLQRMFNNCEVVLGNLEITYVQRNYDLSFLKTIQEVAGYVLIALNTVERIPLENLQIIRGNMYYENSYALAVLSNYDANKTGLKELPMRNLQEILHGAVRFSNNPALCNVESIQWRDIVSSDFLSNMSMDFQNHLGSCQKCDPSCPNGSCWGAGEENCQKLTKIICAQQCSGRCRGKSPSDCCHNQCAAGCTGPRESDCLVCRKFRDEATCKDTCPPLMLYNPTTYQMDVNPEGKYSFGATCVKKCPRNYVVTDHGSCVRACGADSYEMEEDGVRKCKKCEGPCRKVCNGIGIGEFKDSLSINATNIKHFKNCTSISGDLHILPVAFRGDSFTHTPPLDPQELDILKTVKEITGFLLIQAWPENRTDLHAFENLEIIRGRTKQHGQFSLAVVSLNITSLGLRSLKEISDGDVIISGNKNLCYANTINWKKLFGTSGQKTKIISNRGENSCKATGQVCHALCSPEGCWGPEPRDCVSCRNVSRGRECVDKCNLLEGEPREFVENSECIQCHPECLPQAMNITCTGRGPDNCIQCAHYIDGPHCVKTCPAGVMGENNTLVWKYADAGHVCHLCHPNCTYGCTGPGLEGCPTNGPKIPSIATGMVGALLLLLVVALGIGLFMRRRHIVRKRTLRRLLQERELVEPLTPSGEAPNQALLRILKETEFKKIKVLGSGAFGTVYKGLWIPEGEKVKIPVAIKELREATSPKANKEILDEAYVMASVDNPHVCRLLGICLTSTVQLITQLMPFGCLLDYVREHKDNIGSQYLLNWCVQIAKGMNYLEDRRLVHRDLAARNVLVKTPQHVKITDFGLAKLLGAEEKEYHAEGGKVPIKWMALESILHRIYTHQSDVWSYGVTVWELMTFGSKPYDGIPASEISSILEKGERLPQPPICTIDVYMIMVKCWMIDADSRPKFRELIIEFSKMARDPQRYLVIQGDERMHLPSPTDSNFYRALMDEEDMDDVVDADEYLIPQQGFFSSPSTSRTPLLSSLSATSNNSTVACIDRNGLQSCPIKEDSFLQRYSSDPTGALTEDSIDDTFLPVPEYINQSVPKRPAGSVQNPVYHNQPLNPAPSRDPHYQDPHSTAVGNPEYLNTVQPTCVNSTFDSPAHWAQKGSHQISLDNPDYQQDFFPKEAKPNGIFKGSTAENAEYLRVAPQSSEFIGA

| SMILES | inhibition [1] | inhibition [2] | inhibition [3] | inhibition [4] | inhibition [5] | inhibition [6] | inhibition [7] | inhibition [8] | inhibition [9] | inhibition [10] | inhibition [11] | inhibition [12] | inhibition [13] | inhibition [14] | inhibition [15] | inhibition [16] | inhibition [17] | inhibition [18] | inhibition [19] | inhibition [20] |
| --- | --- | --- | --- | --- | --- | --- | --- | --- | --- | --- | --- | --- | --- | --- | --- | --- | --- | --- | --- | --- |
| CC(C)c1ccc(Nc2nccc(-c3cnn4ncccc34)n2)cc1 | 0.39% | 1.48% | 4.76% | 5.9% | 3.47% | 6.47% | -1.04% | -0.53% | 4.27% | 6.02% | 1.04% | 0.75% | 4.49% | 6.88% | 3.51% | 7.83% | 4.16% | 6.18% | -0.27% |  |
| CCS(=O)(=O)c1ccc(OC)c(Nc2nccc(N(C)c3ccc4c(C)n[nH]c4c3)n2)c1 | -3.9% | 15.4% | 67.5% | 23.2% | 18.8% | 79.3% | 2.21% | 27.1% | 1.43% | 15.2% | -0.23% | -2.28% | 7.37% | 35.2% | 7.56% | 43.1% | 7.97% | 31.4% | 4.42% | 3.66% |
| Cc1ccc2c(-c3ccnc(Nc4ccc5c(c4)OCCO5)n3)c(-c3ccc(C(F)(F)F)cc3)nn2n1 | 1.14% | 3.28% | 4.48% | 0.94% | 0.39% | 3.26% | 0.75% | 1.71% | -2.99% | 0.48% | -0.19% | 6.25% | -0.94% | 3.45% | 0.63% | 5.71% | -1.17% | 5.26% | -0.63% |  |
| CS(=O)(=O)CCNCc1nc(-c2ccc3ncnc(Nc4ccc(OCc5cccc(C(F)(F)F)c5)cc4)c3c2)cs1 | -2.54% | 1.22% | 4.48% | 5.73% | -0.74% | 1.75% | 0.43% | 1.66% | 3.59% | 2.7% | 5.44% | 5.59% | 14.6% | 64% | 8.86% | 43.9% | 11.5% | 34.8% | -1.75% | 3.48% |
| NS(=O)(=O)c1ccc(Nc2cc(-c3cccc(O)c3)n[nH]2)cc1 | -5.6% | 3.31% | 6.67% | 4.72% | 4.78% | 6.34% | -0.39% | 0.41% | 4.63% | 5.32% | 2.49% | 3.91% | 0.67% | 1.98% | 5.34% | 5.18% | 3.68% | 1.85% | 2.46% | -0.08% |
| CCCN1CCCC(c2ccc(Nc3nc(Nc4cc(F)ccc4C(N)=O)c4cc[nH]c4n3)c(OC)c2)C1 (configuration not stated) | 57.4% | 2.11% | 6.81% | 5.71% | 18.1% | 67.8% | 0.49% | -1.31% | 2.66% | 4.58% | 2.62% | 4.82% | 7.23% | 38% | 9.57% | 37.5% | 7.28% | 28.4% | 32% | 5.67% |
| COC(=O)Nc1nc2cc(Oc3ccc(NC(=O)Nc4cccc(Br)c4)cc3)ccc2[nH]1 | 9.52% | 3.1% | 2.8% | 1.32% | 3.81% | 4.63% | 1.15% | 0.55% | 7.57% | 3.27% | 98.2% | 93.7% | 1.74% | 3.19% | 5.58% | 5.33% | 3.01% | 4.1% | 2.15% | 2.76% |
| COc1ccc2ncnc(Nc3ccc(OCc4ccccc4)cc3)c2c1 | -5.04% | 2.17% | 6.3% | 2.81% | 0.54% | 9.39% | -0.01% | 1.33% | 2.5% | 8.35% | 1.31% | 2.34% | 62.7% | 76.2% | 12.1% | 46.3% | 23.9% | 39% | -0.31% | 2.68% |
| C[C@@H](Oc1cc(-n2cnc3ccc(OC[C@@H](O)CO)cc32)sc1C(N)=O)c1ccccc1Cl | 3.2% | -0.24% | 3.09% | 0.31% |  | -0.38% | -0.29% | -0.5% | -0.73% | -0.52% | 0.32% | 0.79% | -0.06% | 2.04% | -2.48% | 1.14% | -1.31% | -2.45% | -3.45% | 4.05% |
| NS(=O)(=O)c1cccc(-c2cc3ccncc3cc2OCc2ccccc2)c1 | -7.14% | 2.09% | 6.09% | 4.21% | 4.43% | 4.64% | -0.27% | 0.84% | 5.62% | 4.74% | 1.4% | 6.85% | -0.75% | 3.23% | 4.24% | 6.99% | 4.79% | 3.2% | 2.32% | -0.13% |
| ON=C1CCc2cc(-c3nc(C4CCNCC4)[nH]c3-c3ccncc3)ccc21 | 2.54% | 0.32% | 2.67% | -1.75% | -0.84% | -2.02% | -1.11% | 3.08% | -4.87% | -6.96% | -0.82% | -2.38% | 0.23% | 2.59% | -0.65% | -1.1% | 0.26% | -2.11% | -0.91% | 1.43% |
| O=C1Nc2ccc(-c3cccnc3)cc2C1=Cc1cc(Br)c(O)c(Br)c1 | -2.44% | 2.77% | 10.8% | 4.31% | 4.36% | 10.7% | 0.22% | 1.61% | 4.14% | -1.69% | 2.03% | 5.97% | -0.06% | 5.08% | 4.88% | 10.5% | 2.92% | 2.2% | 2.3% | -2.3% |
| Cc1cc(O)cc(C)c1/C=C/c1cncc(C(=O)N(C)C)c1 | 3.27% | 2.94% | 3.78% | 5.69% | 2.85% | 6.32% | 1.28% | 1.08% | 4.08% | 7.46% | 4% | 6.51% | 3.09% | 6.63% | 2.7% | 3.1% | 3.53% | 2.99% | 1.24% | -2.2% |

Source: ChEMBL document CHEMBL1961873, “Compounds: GSK PKIS; Assays: Nanosyn kinase panel” (2012)
